Only some compounds are listed: those with a hit (about 4.4% of all), similar ones and a draw of the others.
TRHR ag = agonists of human TRH receptor; P34981; TRHR cells, calcium flux fluo-8, FDSS agonist mode; activation, % at 2 µM; 360,000 tested, 0.18% active; also: 0% is about no effect
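Steps: seed TRHR cells overnight; add fluo-8 no-wash Ca dye, RT 30 min–1.5 h; record 10 s baseline; pin-transfer compounds; monitor fluorescence 1 cycle/s for the agonist window. Calcium increases flag candidate agonists.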
D1 agonist = agonists of human D1 dopamine receptor; P21728; HEK293 T-REx D1 cells, calcium flux, agonist mode; activation, % at 2 µM; 360,000 tested, 1% active; AID 504660; also: 0% is about no effect
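Tetracycline-induced HEK293 TREx D1 cells, force-coupled to calcium signalling, were dye-loaded with a no-wash calcium kit. Compound was pin-added after a 10 s baseline. Fluorescence was read kinetically at 1 cycle/s for 180 s, with calcium rises flagged as agonism.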
D1 PAM = human D1 dopamine receptor positive modulation. HEK293 TREx D1 cells, calcium flux, dopamine EC20 potentiation. potentiation, % at 10 µM. 360,000 tested, 0.036% active; in the data active = potentiation above about 30%; also: 0% is about no effect
D1 antagonist = human D1 dopamine receptor antagonism. P21728. HEK293 TREx D1 cells, calcium flux, dopamine EC80; stronger effect = lower value. activity change, negative = inhibition, % at 10 µM. 360,000 tested, 3.2% active; in the data active = activity change below about -30%; also: % is scaled to controls: 0 for no effect and ±100 for the full control effect
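Tetracycline-induced HEK293 Trex D1 cells, force-coupled to calcium, dye-loaded; compounds added and read 180 s, then EC80 dopamine added and calcium flux tracked kinetically another 180 s.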
USP1 inh = blocks the human USP1/UAF1 deubiquitinase complex | O94782 | recombinant USP1/UAF1, Ub-Rhodamine cleavage fluorescence | Potency, µM (highest dose often 57.1 µM), for inactives: at the highest dose activity change, negative = inhibition, actives largely listed as inhibitors | 390,000 tested, 0.23% active; active = well fitted inhibition curve with a large enough effect; inconclusive = small, poorly fitted or top-dose-only effect; inactive = no such curve, though single readings can be large or run the other way; also: potency is read from the fitted curve at half-maximal effect; % is scaled to controls: 0 for no effect and ±100 for the full control effect; nearly all actives have a fitted effect of over 60% in size
Target sequence (O94782 whole entry, looked up): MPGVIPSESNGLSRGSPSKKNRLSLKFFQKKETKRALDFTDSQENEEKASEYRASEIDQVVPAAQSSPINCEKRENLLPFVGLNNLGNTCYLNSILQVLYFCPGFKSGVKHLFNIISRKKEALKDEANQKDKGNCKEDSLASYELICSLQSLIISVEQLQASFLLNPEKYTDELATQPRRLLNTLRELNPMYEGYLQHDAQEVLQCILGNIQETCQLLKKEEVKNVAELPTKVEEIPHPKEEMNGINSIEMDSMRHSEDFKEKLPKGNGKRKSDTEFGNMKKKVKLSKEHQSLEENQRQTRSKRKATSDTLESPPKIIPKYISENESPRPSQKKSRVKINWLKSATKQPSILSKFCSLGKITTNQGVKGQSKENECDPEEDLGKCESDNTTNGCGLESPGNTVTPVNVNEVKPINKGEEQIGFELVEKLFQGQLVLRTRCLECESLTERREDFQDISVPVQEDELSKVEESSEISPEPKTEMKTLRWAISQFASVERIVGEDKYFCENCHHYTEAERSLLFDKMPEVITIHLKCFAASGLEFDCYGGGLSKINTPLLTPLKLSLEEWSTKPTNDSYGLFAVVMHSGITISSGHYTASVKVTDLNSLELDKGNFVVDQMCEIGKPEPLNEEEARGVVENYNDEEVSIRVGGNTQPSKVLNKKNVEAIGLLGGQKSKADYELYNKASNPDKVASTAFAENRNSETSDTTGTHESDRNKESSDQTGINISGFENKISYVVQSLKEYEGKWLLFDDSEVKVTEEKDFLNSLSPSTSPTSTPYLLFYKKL
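In this screen, compounds sit with the deubiquitinase complex (1nM) for 15 min at room temperature before Ub-Rho is added at 150nM final. Fluorescence rise is then followed for 6 reads every 60 seconds.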
TRHR enhancer = allosterically enhances the human TRH receptor | P34981 | TRHR cells, fluo-8 calcium fluorescence, EC20 TRH enhancement | enhancement, % at 2 µM | 360,000 tested, 0.66% active; in the data active = enhancement above about 30%; also: 0% is about no effect
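Enhancer read-out: after compound pinning and an initial kinetic agonist-mode read, an EC20 of TRH (10 nM final) was injected and fluo-8 calcium signal (Ex 480/Em 530) followed at 1 s/cycle for 100 cycles in TRHR-expressing cells.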
The depositor's hits bear a star; u = inconclusive; x = no result shown; ! = not confirmed by another sample. Rule as the data show it, unless noted: active = activation above about 30%; inactive = the rest.

SMILES	TRHR ag	D1 agonist	D1 PAM	D1 antagonist	USP1 inh	TRHR enhancer
O=C(Nc1nccs1)c1ccc(CSc2ccccc2)o1	0	2	-7	-40*	-8%	-8
CC(C)c1ccc(NC(=O)COc2ccccn2)cc1	1	2	-9	-91*	-3%	6
CC(=O)Nc1ccc(NC(=O)c2nc(S(=O)(=O)Cc3ccccc3)ncc2Cl)cc1	1	5	-4	13	-16%	-6
COc1cccc(C2=CC(c3ccccc3F)n3ncc(C(=O)Nc4ccc(F)cc4)c3N2)c1 (configuration not stated)	2	5	1	-11	u	-9
CN(C)c1nc(N(C)C)nc(N(C)C)n1	0	-1	-5	17	15%	-5
CCCCOc1c(Cl)cc(C(=O)N(Cc2ccc(C)o2)C2CCS(=O)(=O)C2)cc1Cl (configuration not stated)	-1	23	6	3	-18%	8
COc1cc(C(=O)N/N=C/c2ccc(OC(=O)c3cccc(C)c3)cc2)ccc1O	-1	2	11	4	-10%	9
Nc1nc(CN2CCN(Cc3ccccc3)CC2)nc(Nc2ccccc2)n1	0	2	0	-38*	-12%	7
Cc1nn2cc(-c3ccc(OC(C)C)cc3)nc2s1	0	7	-4	-6	-23%	0
Cc1noc(C)c1COc1ccccc1C(=O)NCCc1ccc(Cl)cc1	-2	5	-3	0	-17%	-9
COC(=O)CN1C(=O)CSc2ccc(S(=O)(=O)Nc3ccc(C(C)=O)cc3)cc21	0	2	1	14	8%	18
CN(C)CCC1Sc2ccccc2Oc2ccccc21 (configuration not stated)	-1	28	-6	0	-8%	1
CC(=O)Nc1ccc(C(=O)Nc2ccc3c(c2)OCCO3)cc1	-1	2	4	4	-7%	0
Cc1ccc2c(=O)cc(C(=O)Nc3sc4c(c3C(N)=O)CCCC4)oc2c1	1	4	-1	1	0%	10
Cc1ccc(-c2nc3ccc([N+](=O)[O-])cc3[nH]2)cc1	-1	7	-10	-12	-11%	2
O=C(CSC(=S)N1CCCC1)N(Cc1nnc(-c2ccccc2Cl)o1)C1CC1	0	5	x	-67*	-15%	-1
Cc1nnc2ccc(-c3cccc(NC(=O)c4ccco4)c3)nn12	3	0	-12	-33*	-13%	-7
Cc1ccccc1C(=O)N(Cc1sccc1C)C1CCS(=O)(=O)C1 (configuration not stated)	0	-2	1	-3	u	-2
Cc1cc2oc(=O)cc(CN3CCC(C)CC3)c2cc1Cl	0	1	-7	3	-22%	30*
CN(C)CCCNC(=O)C(=O)Nc1ccc2c(c1)N(S(=O)(=O)c1cccs1)CCC2	0	5	-5	7	-4%	29
CC(C)(C)c1ccc(S(=O)(=O)N(CCCN2CCOCC2)Cc2cccs2)cc1	-1	9	-15	-33*	-14%	0
CCOC(=O)c1cccc(NS(=O)(=O)c2cc3c(cc2C)NC(=O)CO3)c1	0	1	-4	-46*	-6%	-6
O=C(CSc1nccc(=O)[nH]1)Nc1ccc(Oc2ccccc2)cc1	0	2	-10	-57*	-10%	-4
O=C(NCCc1ccc(O)cc1)c1ccc(Cl)cc1	0	1	-2	-32*	-13%	7
CCNc1cc(S(=O)(=O)C(F)(F)F)ccc1N	1	22	-3	-38*	-4%	5
SMILES	TRHR ag	D1 agonist	D1 PAM	D1 antagonist	USP1 inh	TRHR enhancer
COC(=O)c1ccc(NC(=O)CSc2ccccc2)cc1	0	2	-4	-75*	-15%	2
O=C(c1c(F)cccc1F)N1CCCc2ccccc21	0	4	2	4	-10%	32*
COc1cccc(C(=O)N2CCN(C(=O)C3COc4ccccc4O3)CC2)c1 (configuration not stated)	0	3	-2	-32*	-12%	4
O=C(O)CCN(Cc1ccccc1)S(=O)(=O)c1ccc(Cl)cc1F	0	2	-2	-38*	-11%	4
O=C(NC1CCCCC1)[C@H](O)[C@@H](O)C(=O)NC1CCCCC1	1	8	-2	3	1%	-2
COc1ccc(Cl)cc1C(=O)NNC(=S)NC(=O)c1ccc(F)c(F)c1	24	171*	-2	6	-7%	-12
COC(=O)c1ccc(S(=O)(=O)N2CCCCC2)o1	0	2	0	4	-2%	36*
Cc1ccc(S(=O)(=O)NCC(=O)OCc2csc(-c3ccccc3)n2)cc1	-1	2	-3	4	-21%	33*
O=C(CSCc1ccccc1Cl)Nc1ccc2c(c1)OCCO2	0	1	2	-36*	-17%	-3
O=C(COC(=O)CSc1ccc(F)cc1)NCC1CCCCC1	0	3	-4	-37*	-17%	3
CCc1ccc(NS(=O)(=O)c2c(-c3ccccc3)csc2C(=O)OC)cc1	1	1	-2	13	-22%	-4
CC1CCc2cc(F)ccc2N1C(=O)CSc1nnc2c(n1)[nH]c1ccc(F)cc12 (configuration not stated)	1	13	-8	-37*	-10%	0
COc1ccc(-c2cc(C(=O)NCCc3ccc(Cl)cc3)[nH]n2)cc1	0	0	-1	1	-16%	2
CCC(=O)N1CCc2cc(Br)cc(S(=O)(=O)CCC(=O)N3CCN(c4cccc(C(F)(F)F)c4)CC3)c21	0	2	0	-7	u	-4
COc1ccc(Cl)cc1NC(=O)c1ccc2c(c1)CCCN2S(C)(=O)=O	1	0	3	0	-26%	1
CCCCCC[N+](C)(C)CCSSCC[N+](C)(C)CCCCCC	0	4	4	-4	-12%	-15
CC(=O)NC/C(C)=N\Nc1ccc([N+](=O)[O-])cc1	11	35*	-4	1	-3%	0
O=C(CCNS(=O)(=O)c1ccc(Cl)cc1)N1CCOCC1	-1	2	-6	-32*	-18%	2
Cc1ccc(N(CC(=O)NCCSc2ccccc2)S(=O)(=O)c2ccc(F)cc2)cc1	3	19	-2	-31*	-12%	-9
CCCCOC(=O)c1ccc(NC2=NS(=O)(=O)c3ccccc32)cc1	0	1	-3	-43*	-9%	1
COc1cc(C(=O)Nc2nonc2-c2ccc(C)c(C)c2)cc(OC)c1OC	0	-1	-2	-3	1%	3
